Bioassay records: PubChem, National Center for Advancing Translational Sciences (NCATS)
Rows were chosen to be rich in hits. Some 19% of all compounds tested hit in one or more screens of this group.
ELG1 DNA repair: ELG1-dependent DNA repair inhibition. Potency, µM (series often up to 46.1 µM), for the others: at the top dose activity change, negative = inhibition, most hits filed as inhibitors. HEK293T ELG1-luciferase reporter, luminescence, 16 h; DNA damage induced by 5-fluorouridine. actives 2.3% (n = 330,000); further: potency means the concentration at half of the fitted maximal effect; nearly all actives have a fitted effect of over 55% in size
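Luminescence from the luciferase reporter, measured 30 min after ONE-Glo reagent at room temperature, was the read-out. Beforehand, 2,000 cells per well were exposed for 16 hr at 37 °C to 5-fluorouridine together with compound or vehicle.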
Giardia killer: Giardia lamblia killing | activity change, % at 7.66 µM, hits read low | Giardia lamblia trophozoite viability | actives 0.15% (n = 340,000); in the data active means activity change below about -80%; inconclusive means between about -30% and that limit;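 further: parasites exposed to compound for two days anaerobically before the ATP read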
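Viability, read as ATP luminescence: trophozoites at 100 cells/well, compound added, 48 hrs anaerobic at 37 deg C, then 15-30 min room-temperature development before reading.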
DT40 TDP1 no CPT: qHTS for Inhibitors of human tyrosyl-DNA phosphodiesterase 1 (TDP1): qHTS in cells in absence of CPT; actives 15% (n = 420,000); DT40 Tdp1-/- hTDP1 cells, no CPT, ATP luminescence, 48 h; Potency, µM (top dose mostly 46.2 µM), for inactives: at the top dose activity change, negative = growth inhibition, most hits filed as inhibitors; further: potency means the concentration at half of the fitted maximal effect; nearly all actives have a fitted effect of over 55% in size
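Readout: luminescence from CellTiter-Glo after 30 min in the dark at RT. Cells: DT40 Tdp1-/- with stable hTDP1, 400/well. Exposure: compounds alone, ≥48 hr, 37 °C.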
TDP1 block: TDP1 (human) enzyme inhibition. recombinant TDP1, AlphaScreen DNA substrate cleavage. actives 0.28% (n = 350,000). Q9NUW8. Potency, µM (series often up to 130 µM), inactives show top-dose activity change, negative = inhibition, most hits filed as inhibitors; further: potency means the concentration at half of the fitted maximal effect; nearly all actives have a fitted effect of over 40% in size
Target sequence (Q9NUW8 whole entry, looked up): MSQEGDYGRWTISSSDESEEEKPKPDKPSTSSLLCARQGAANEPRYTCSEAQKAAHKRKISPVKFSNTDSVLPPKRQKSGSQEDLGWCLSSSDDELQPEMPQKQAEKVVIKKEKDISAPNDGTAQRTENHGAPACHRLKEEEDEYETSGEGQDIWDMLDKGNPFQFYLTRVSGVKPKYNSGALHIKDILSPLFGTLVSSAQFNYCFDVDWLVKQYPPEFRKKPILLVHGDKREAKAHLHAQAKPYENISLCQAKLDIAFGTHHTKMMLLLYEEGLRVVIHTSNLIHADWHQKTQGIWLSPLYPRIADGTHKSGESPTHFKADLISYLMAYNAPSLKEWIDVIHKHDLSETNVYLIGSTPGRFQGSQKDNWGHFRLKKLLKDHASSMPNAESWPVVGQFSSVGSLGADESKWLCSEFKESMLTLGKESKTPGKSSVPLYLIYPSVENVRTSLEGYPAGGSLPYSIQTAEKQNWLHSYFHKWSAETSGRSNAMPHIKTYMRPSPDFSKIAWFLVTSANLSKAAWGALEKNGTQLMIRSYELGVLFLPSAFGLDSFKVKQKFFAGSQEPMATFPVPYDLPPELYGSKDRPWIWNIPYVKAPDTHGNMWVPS
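Signal: AlphaScreen proximity between streptavidin donor and anti-FITC acceptor beads on intact substrate. Reaction: Tdp1 1 nM, substrate 15 nM final, 5 min RT after 15 min compound preincubation.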
IL1B secr inh: inflammasome signaling inhibition, IL-1 beta readout; AID 743279; THP-1 LPS/ATP IL-1B secretion, AlphaLISA, 16 h; stronger effect = lower value; actives 4.7% (n = 360,000); activity change, % at 57.5 µM; in the data active means activity change below about -50%; inconclusive means mostly about -30% to -49%
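Secreted IL-1B measured by AlphaLISA bead assay after 16 h compound exposure of THP-1 cells; compounds (final up to 57.5 uM) added 1 h before LPS (250 ng/mL) and ATP (1.25 mM) stimulation; lower signal means less secretion.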
DT40 TDP1 CPT: growth inhibition of DT40 Tdp1-/-;hTDP1 cells with camptothecin (screen for TDP1 inhibitors) | actives 12% (n = 420,000) | chicken DT40 Tdp1-/-;hTDP1 cells + 20 nM CPT, ATP luminescence, 48 h | AID 686979 | Potency, µM (series often up to 46.2 µM), for inactives: top-dose activity change, negative = growth inhibition, actives largely listed as inhibitors; further: potency means the concentration at half of the fitted maximal effect; nearly all actives have a fitted effect of over 55% in size
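Chicken DT40 Tdp1-/- cells stably complemented with human TDP1 were seeded at 400 cells/well in medium containing 20 nM camptothecin, exposed to pin-transferred compounds, and grown at 37 °C for at least 48 hr. Viability was read as ATP luminescence.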
An asterisk follows results filed as active; ? = inconclusive; / = no result shown; ! = a repeat was not active; [ ] = dose if it differs, or a comment. Unless noted, the call rests on the fitted dose curve; in most records, active means well fitted curve in the direction sought with a large enough effect; inconclusive means small, poorly fitted or top-dose-only effect, or another doubt; inactive means no such curve, though single readings can be large; an effect the other way counts as inactive or inconclusive. On the % scale 0 is the no-effect control and ±100 the full control effect.

SMILES	ELG1 DNA repair	Giardia killer	DT40 TDP1 no CPT	TDP1 block	IL1B secr inh	DT40 TDP1 CPT
O=C(O)c1cc(Cl)c2c(c1)OCO2	1.2%	-10.0	-0.6%	/	2.9	-10.6%
COc1cccc(NC(=O)CCCn2nc(C)c3c(C)n(-c4ccccc4)nc3c2=O)c1	-10.7%	4.7	17.1%	1.2%	-10.2	-25.8%
O=C(Nc1ccc(S(=O)(=O)Nc2nccs2)cc1)c1ccccc1OC(F)F	14.0%	2.8	13.8%	3.1%	4.7	1.1%
Cc1ccc(S(=O)(=O)Cc2ccc(C(=O)N3CCN(c4cccc(C)c4C)CC3)o2)cc1	?	-20.7	2.59µM*	4.7%	65.6	1.84µM*
Cc1nc2cc(-c3cccc(F)c3)nn2c(C)c1CCC(=O)NC1CCCCC1	/	/	5.4%	3.5%	/	6.6%
O=C(c1ccc(Cl)c(S(=O)(=O)N2CCOCC2)c1)N(c1ccccn1)C1CCCCC1	?	-13.6	16.4µM*	-1.2%	28.6	?
O=C(Nc1nc(-c2ccc(S(=O)(=O)N3CCOCC3)cc2)cs1)c1ccccc1	12.6µM*	-18.6	11.6µM*	-1.9%	?	?
CCOCCCNC(=O)CSc1nc2nc(C)c(Cc3ccccc3)c(C)n2n1	4.3%	-13.5	-27.7%	5.9%	53.0	13.8%
COc1cc(-c2cc(C)c3c(OC)ccc(OC)c3n2)cc2c1OCCN(C(=O)C(C)c1n[nH]c(=O)c3ccccc13)C2 (centres undefined)	/	/	-5.4%	/	/	-10.2%
COc1cc(C2c3[nH]c4ccccc4c3CC3COC(=O)N32)cc(OC)c1O (centres undefined)	/	-11.2	0.291µM*	/	35.5	0.291µM*
COc1ccc2nc3ccccc3[n+]([O-])c2c1	/	7.4	?	/	-25.1	-10.5%
O=C(CC[C@H]1O[C@@H](n2ccc(=O)[nH]c2=O)[C@H](O)[C@@H]1O)N[C@H](Cc1ccccc1)C(=O)NCCCc1ccccc1	/	/	0.8%	/	17.5	-6.7%
COc1ccc(NC2=C(Cl)C(=O)N(c3ccccc3)C2=O)c(OC)c1	-3.9%	6.9	8.3%	5.8%	-22.1	18.4µM*
Cc1ccc(-c2cccc(C3CC=CC4C3C(=O)N(Cc3ccccc3)C4c3cc(C)ccc3F)c2)cc1 (centres undefined)	2.2%	-5.5	14.6µM*	6.8%	32.9	16.4µM*
CCCCN(CCCC)CC(O)COc1ccccc1C(=O)Nc1ccccc1 (centres undefined)	-13.1%	3.9	?	2.7%	-95.7*	?
O=C(Nc1ccc(NC(=O)c2cccs2)cc1)c1ccc2c(c1)OCO2	?	-21.3	-28.5%	-5.6%	-16.0	?
CCCn1nc(NC(C)=O)c2cc3cccc(C)c3nc21	?	-7.8	?	/	7.5	?
COc1ccc2c(c1)CCc1c(C(=O)N3CC4(C)CC3CC(C)(C)C4)noc1-2 (centres undefined)	?	5.4	?	5.2%	-21.7	16.4µM*
Cc1ccccc1CSc1nc2c(sc3ccccc32)c(=O)n1CCCC(=O)NCCCOC(C)C	/	/	?	1.2%	/	?
O=C(O)COCC(=O)Nc1ccc(OCCc2ccccc2)cc1	21.0%	6.5	2.4%	4.5%	7.9	13.0%
COc1cc(O)c(C(CCN2CCCCC2)c2ccc(N(C)C)cc2)c(OC)c1 (centres undefined)	4.0%	-21.8	6.51µM*	23.8%	?	16.4µM*
O=C(/C=C/c1ccoc1)c1ccccc1O	?	-16.9	-13.4%	2.2%	30.3	16.9%
c1ccc(-c2ccc3c(c2)NCCN3)cc1	23.5%	-16.4	?	/	-75.1*	?
Cc1ccc(S(=O)(=O)N2CCOCC2)cc1NC(=O)C(c1ccc(Cl)cc1)C(C)C (centres undefined)	?	41.3	?	-0.1%	-58.0*	?
O=C(COC(=O)c1cc(S(=O)(=O)N2CCOCC2)ccc1O)NCc1ccc2c(c1)OCO2	9.0%	-6.3	0.5%	-8.8%	-2.4	-10.3%
SMILES	ELG1 DNA repair	Giardia killer	DT40 TDP1 no CPT	TDP1 block	IL1B secr inh	DT40 TDP1 CPT
Cc1ccc(NC(=O)CCNC(=O)c2ccc([N+](=O)[O-])cc2)cc1C	0.6%	-11.2	-14.1%	/	2.0	2.8%
NC(=O)c1cccc(C[C@H](C(=O)O)N2C(=O)c3ccc(C(=O)O)cc3C2=O)c1	/	/	/	4.4%	/	/
COc1ccccc1C1CC(=O)Nc2cc(C)c(C)cc21 (centres undefined)	?	-1.4	8.2µM*	/	40.3	6.51µM*
CC12CCC(C/C1=N\OC(=O)c1c(F)cccc1F)C2(C)C (centres undefined)	0.3%	-18.1	-2.4%	6.8%	21.7	1.9%
COc1ccccc1OCCNC(=O)Nc1cc(F)c(F)cc1Cl	-5.5%	-3.1	-22.1%	2.9%	-23.4	0.1%
CCCCCn1c(CCNC(=O)CCC)nc2ccccc21	2.6%	-3.8	16.4µM*	2.6%	32.7	?
COc1ccc(CCN2C(=O)c3[nH]nc(-c4ccccc4O)c3C2c2ccc(OC)c(OC)c2)cc1 (centres undefined)	/	/	?	4.9%	/	-118.9%
CC(=O)c1ccc(OCc2cc(C(=O)N(C)C3CCOC3)no2)cc1 (centres undefined)	0.0%	-0.1	0.3%	5.6%	4.6	-2.5%
CCN(CC)CCNc1ccc(C)c2sc3ccc(O)cc3c(=O)c12	/	0.7	0.146µM*	/	-100.8*	0.164µM*
C1CCC(N=C(NC23CC4CC(CC(C4)C2)C3)N2CCOCC2)CC1	/	/	/	5.6%	/	/
COc1ccccc1C(=O)Nc1ccc(C(=O)Nc2ccccc2C(=O)O)cc1	17.6%	-6.1	?	1.4%	8.6	?
COc1cc(=O)n2c(c1C(=O)N(C)Cc1nonc1C)CCN(Cc1cccc3ccccc13)CC2	/	/	?	/	/	24.6%[9.04 µM]
Cn1c(=O)c2c(nc(NCc3ccccc3)n2CCCc2ccccc2)n(C)c1=O	?	36.3	5.17µM*	5.2%	-1.5	9.2µM*
CN(c1ccccc1)S(=O)(=O)c1cccc(NC(=O)C2=NNC(=O)CC2)c1	16.4µM*	2.7	?	0.1%	17.1	?
CN(C(=O)CSc1nnc(C2CC2)n1-c1ccccc1)C1CCS(=O)(=O)C1 (centres undefined)	11.2%	23.4	33.8%	-2.3%	-9.9	-0.2%
C#CCOCCOCCOCCNc1nc(N2CCN(C(=O)CCCCCCCCCCNC(=O)[C@H]([C@@H](C)CC)n3cc(CCCCCN)nn3)CC2)nc(N2CCN(C(=O)CCCCCCCCCCNC(=O)[C@H](CO)n3cc(CCCCCN)nn3)CC2)n1	?	9.0	?	9.2%	-82.8*	?
COc1ccccc1Nc1nc(NCCO)c2ccccc2n1	0.0%	/	/	2.9%	/	/
Cc1cccc(/C=C/c2onc(C)c2[N+](=O)[O-])n1	/	-0.9	2.59µM*	/	-96.7*	2.59µM*
CN(CC(=O)Nc1cccc(F)c1)C(=O)c1ccc(N2CCCCC2)c([N+](=O)[O-])c1	2.2%	-23.6	14.6µM*	/	-26.7	16.4µM*
O=C(NNc1c2ccccc2nc2ccccc12)c1ccc(O)cc1	?	21.6	?	4.1%	-21.6	13µM*
